69 sequences from PubChem BioAssay AID1508600 (Functional Genomics Laboratory (NCATS/FGL), 2020) can be followed below.

Out of some 53,000 sequences screened, about 3,700 (7%) were called active. Shown is part of a subset that was picked to be rich in actives. A number with no mark means an inactive call.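 How the source made its calls: active means gene knockdowns whose robust z-score for IL-1 alpha signal is at least 2 or at most -2, so actives lie on both sides; inactive means the rest.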

The assay in a line: Components of the Cytosolic LPS Sensing Pathway: Gene Identification via Genome-wide siRNA Screen.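 Further: robust z of the log signal after scaling to non-targeting control siRNA wells of the plate.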 To be noted: RAW264.7 macrophages, IL-1a HTRF, actives lie on both sides, screened at 100 nM (by protocol), cells primed 5 h with Pam3CSK4 first. The method, boiled down:
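Cells (RAW264.7, 1×10^4 per well) were transfected with siRNA at 100 nM and cultured 48h at 37 degrees C. Pam3CSK4 was added for 5 hours; LipidA transfection followed for 24 hour. IL-1a was then measured by HTRF.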
As to GGGACUUUGAUUUUGAGAGTT against Ppp1r3f, the z-score was -1.58.
GGUGAAGAUAGUAAUACGGTT against Apol7a: the z-score is -1.02.
To CCUACUCAAGAAGCUCAGUTT against Hpse belongs -2.47 (active).
For GGAGUUGUGAAUUUCUCGUTT against Sri, the z-score is -0.198.
In the case of GGAGAAGGACCAUCUAAAGTT against Cmah, the z-score is 0.901.
Turning to GGAGGACUCAGCACUCUUUTT against E130311K13Rik, the z-score is -0.769.
With GCAUUAGAACAAAGGAUGCTT against Rps19, the z-score is 0.278.
GGCCAUUUACAAGAUGGUUTT against Hpca: the z-score was -0.619.
To GGUGAUCCAAGACUUCCAGTT against Actl6b belongs 1.16; to CCAUCUUCAGCAGUGGAAATT against Rph3al, -1.
As to CCGUGGGUUUUUUGAAUCUTT against Slc6a1, the z-score was 2.63 (active).
With CCCAGCAGGCCAUAUUAGUTT against Cks1b, the z-score was 0.377.
To GGGUUUCAGUCUUCUUAUCTT against Olfr556 belongs -0.891; to GGAUGUGCUCUGUGAAUGCTT against Pgf, 0.533.
Regarding GGUCAAAGGUGAAGAGAAATT against Chgb, the z-score is 1.43.
Consider CGAUAUGAAGCGAAAUAUCTT against Pmpca, for which the z-score was 0.528.
“GGCAUUGAGAUGAAAUGAATT against 4933427E11Rik”: the z-score is -2.5 (active).
As for GCCACCCACCUAAAAUCAATT against Rcsd1, the z-score is -0.216.
GCUUUACGAUACUCCAUAUTT against Shd: the z-score is -0.506.
To GCUAGUACUAUUACCUGCUTT against Enkd1 belongs 2.17 (active); to GAGUUGUACUCUUCACUAUTT against Olfr497, -2.6 (active).
As to GGAAGGAGAGACCAUUGAGTT against Nudt1, the z-score is -1.48.
In the case of GGAGGUUGCUACAUGGUUATT against Amz1 it was -0.644.
With GACAGCAACGUGAAAUUAGTT against Xlr, the z-score was -0.828.
As for GCUGAUUAGCCAUGUAAUUTT against Cebpg, the z-score was -0.481.
GCCAAAUAUUAUUCCUACATT against Sec63: the z-score was -0.282.
Consider GGUAGAGAAGAACGGUACCTT against Mb21d2, for which the z-score was 1.08.
As to GCAGAUAAUUUUAACCCUCTT against Inpp5b, the z-score is 0.641.
To CGUGAUCGUGCGUUCCAACTT against Chrnb4 belongs 3.11 (active); to GCACUUUCAUGGAUAUAAGTT against Rab22a, -0.366.
Turning to CCGAUUGAUAAAGUCACAUTT against Zfat, the z-score is 0.241.
GCGGAACCUAUAUAGGAAUTT against Zfp74: the z-score is -0.292.
For GGCGGACUUGGAUUACAGCTT against Rassf10, the z-score is 2.21 (active).
With GGAAGAAAAGGCUUCUCUUTT against Ube3c, the z-score is -0.00788.
For the sequence GGACCUACAUAACAAGCUUTT against Thnsl2, the z-score is 1.83.
Turning to GCCAUUGCUUUAUAAGGUUTT against Olfr901, the z-score was -1.24.
For GGCUCUAUGUUUAUAAUGATT against Olfm5, the z-score is -2.07 (active).
To CCCUGGUAAACACCAAUAGTT against Ctnna1 belongs 0.849; to GCAAGUCCUAGUGUCCUGATT against N6amt1, -0.213; to GGAAAACAACAUGAUCGUGTT against Nadk, -0.137.
To GGCCUACCUAUAGAAAUGATT against Pgap1 belongs 0.208; to GCUUCCUACCAUGAUGGUCTT against Otol1, 2.13 (active); to GGCUCAUGAGAAGACACACTT against Zbtb17, 0.204.
With GGUUUCUGCCAUCCAUCAGTT against Zfa-ps, the z-score was -0.705.
For the sequence GGCUGAAUGUCGCUUAGAGTT against 9030612E09Rik, the z-score was -0.875.
On to GGAUCCGAACAUCCUCAGGTT against Hr, for which the z-score is -2.22 (active).
As to GGAUUUAACCCUGAGAUACTT against Grpel2, the z-score was 0.621.
With GCCUGGUCUCACUAUGUAGTT against Hpvc2, the z-score is 0.129.
Take GCACUUACUCAUUAAUCACTT against Rnf20: the z-score is -2.56 (active).
In the case of GGACAUUUUCUUUGGAAAATT against Ccnl1, the z-score is 0.194.
On to GGUCCAUGAUUGAAACACGTT against Srpr, for which the z-score is 0.798.
For GGAUUUGUAGUUCAUCUCATT against Olfr77, the z-score was 0.0834.
To GGUUACAAAAGAACCAGAUTT against Pik3c2g belongs 1.66; to GGAAAGGACAAGAAAAUUUTT against Strn, -2.03 (active).
In the case of GGAGAAAGCAGAGAUAAAATT against Cdk11b it was -1.8; in that of GGAGACUAUUACCAUACUGTT against P4ha2, -0.991; in that of GGACCAACUACACACUACGTT against Grik5, 0.334.
Take GGAUCUCCUGCUUGAACUGTT against Adam33: the z-score is 2.79 (active).
In the case of GGGAAGUCAUUCACAUAUUTT against Rab39b it was -1.58.
To UCAGGUCGCUGCUAAACUCTT against Ccdc57 belongs -1.26; to UGGUCACCUUUCUCUUAUUTT against Tas2r140, -0.575.
For the sequence CCACCAGGGAUCGUUAUAATT against Phyh, the z-score was 2.25 (active).
To GGCAACUUUAUACACAAACTT against Vmn1r13 belongs -0.283.
For CCCAGGUAGAGACAUUGCUTT against 6330444E15Rik, the z-score is -1.89.
In the case of GGAAAACAAGGAACAUGCGTT against Scgb1b2 it was 0.138; in that of GGCUUCAAAGCAUGACCAGTT against Ccr1, -0.528; in that of GGGUUUUGGAUGGCGAAUATT against Lgals7, -0.0835.
Take GCAAGCACGUCAGAAUCUCTT against Pln: the z-score was 2.32 (active).
As for GCCGUUUACCUUAGUCUGUTT against Cyb5rl, the z-score was 0.00283.
